These results are taken from PubChem BioAssay AID540333 (Southern Research Specialized Biocontainment Screening …, 2011).

The campaign covered roughly 10,000 compounds. About 320 (3.2%) were called active. This is one part of a sample in which actives are shown more often than they occur. Unmarked numbers belong to inactive results. No stated cut-off is given here; in the data, active means CPE inhibition mostly above about 9.1% (no sharp cut-off); inactive means mostly below about 7.2%.

This test is described as follows: Dengue virus cytopathic effect inhibitors, cell-based, CPE readout, HTS (AID 540333). The conditions noted are these: Dengue virus CPE inhibition in host cells, at 20 µM; active compounds read high.
Take `COc1ccc(NC(=O)CCC(=O)OCc2ccc(Br)cc2)cc1`: the CPE inhibition was 0.265%.

For `CCOC(=O)C(=CNc1cc(C)ccn1)C(=O)OCC`, the CPE inhibition result was “inactive”.

With `CCNC(=O)c1cc(Cl)ccc1OC`, the CPE inhibition is 0.845%.

For `CN(C)c1ccc(N=Nc2ccccc2C(=O)OCC(=O)N2CCCCCC2)cc1`, the CPE inhibition was 1.56%.

Take `Cc1ccc(OCCSCc2nnc(NC(=O)Nc3cccc(Cl)c3)s2)cc1`: the CPE inhibition was 5.79%.

In the case of `C/C(=N\Nc1ccccn1)c1ccc(S(=O)(=O)NCc2ccco2)cc1`, the CPE inhibition result is “inactive”.

As to `CC(C)(C)c1ccc(OCC(=O)N/N=C/c2ccc(N3CCOCC3)cc2)cc1`, the CPE inhibition is 1.86%.

As for `CCNC(=S)N/N=C(\C)c1cc2ccccc2o1`, the CPE inhibition was 0.995%.

On to `Cc1nc2sc(C(c3ccc(F)cc3)N3CCN(C(=O)c4ccco4)CC3)c(O)n2n1` (configuration not stated), for which the CPE inhibition is 0.39%.

Consider `Cc1cc(C)nc(NC(=NCCc2c[nH]c3ccccc23)NC(=O)Nc2ccc(Cl)cc2)n1`, for which the CPE inhibition was 4.91%.

As to `COc1ccc(/C=C/C(=O)c2cc(F)ccc2OC(=O)c2ccccc2C)cc1OC`, the CPE inhibition result was “inactive”.

As for `O=C(NC(=S)Nc1nc2c(s1)CCCC2)c1ccccc1`, the CPE inhibition was 0.705%.

Turning to `CC(C)C[C@@H](COc1ccccc1)N1CCN(Cc2ccccc2)CCC1=O`, the CPE inhibition was 0.51%.

On to `O=C(COC(=O)c1cccc(NS(=O)(=O)c2ccc(F)c(F)c2)c1)NC(=O)NC1CCCCC1`, for which the CPE inhibition was 3.8%.

Consider `CCC(=O)OC1(C)C(=O)C=C2C=C(CCCC(=O)OC)OC=C2C1=O` (configuration not stated), for which the CPE inhibition result is “inactive”.

Regarding `O=C(OC(C(=O)Nc1cc(Cl)cc(Cl)c1)c1ccccc1)C1=COCCO1` (configuration not stated), the CPE inhibition was 32.8% (active).

On to `CN(CC(=O)Nc1ccccc1Cl)C(=O)CSc1nc2ccccc2s1`, for which the CPE inhibition entry was “inactive”.

For `O=C(NCc1nnc(SCc2ccccc2)n1-c1ccc(F)cc1)C12CC3CC(CC(C3)C1)C2`, the CPE inhibition is 15.9% (active).

Take `CC1CCCC(NC(=O)COC(=O)c2cccc(NS(=O)(=O)/C=C/c3ccccc3)c2)C1C` (configuration not stated): the CPE inhibition entry was “inactive”.

As for `COCCCN(C(=S)Nc1c(C)cc(C)cc1C)C(C)c1ccncc1` (configuration not stated), the CPE inhibition was 0.045%.

As to `COc1cccc(-c2c(-c3cc(OC)cc(OC)c3)n(C)c3ccc(-c4ccc5[nH]ccc5c4)cc23)c1`, the CPE inhibition is 2.75%.

For the compound `Cc1ccc(Cn2c(SCC(=O)N3CC(=O)Nc4ccccc43)nc3ccccc3c2=O)cc1`, the CPE inhibition was 22.3% (active).

For `Cc1ccc(-c2csc3nc(SCC(N)=O)n(Cc4ccccc4)c(=O)c23)cc1`, the CPE inhibition is 12% (active).

In the case of `N#Cc1c(-c2ccc(Cl)cc2)c(C#N)c(=O)n(N)c1N`, the CPE inhibition is 0.43%.

Consider `CCCN1C(=O)/C(=N\OCC(=O)Nc2ccc(C(C)C)cc2)c2ccccc21`, for which the CPE inhibition was 8.8%.

On to `Cc1ccc(C)c(OCC(=O)Nc2ccc(S(=O)(=O)Nc3ccccn3)cc2)c1`, for which the CPE inhibition is 0.235%.

As for `N#CC(C#N)=C1C=CC=CN1/C(=C\c1ccco1)C(=O)c1ccc(-c2ccccc2)cc1`, the CPE inhibition result was “inactive”.

Consider `C#CCNC(=O)C1=C[C@@H](c2ccc(C(F)(F)F)cc2)C[C@@H](OCc2ccc(CO)cc2)O1`, for which the CPE inhibition was 2.77%.

Consider `O=C(N=C1c2ccccc2CN1c1ccccc1)c1cccc([N+](=O)[O-])c1`, for which the CPE inhibition entry was “inactive”.

Turning to `CCCCN1CC(=O)N2[C@H](c3ccc(OC)cc3)[C@@H]3C(=O)N(CC)C(=O)[C@@H]3[C@]2(C)C1=O`, the CPE inhibition result was “inactive”.

For `O=C1[C@@H]2[C@@H]3C[C@@H]([C@H]4ON=C(c5ccc(Cl)cc5Cl)[C@@H]34)[C@@H]2C(=O)N1C1CCCCC1`, the CPE inhibition was 14.8% (active).

Take `CN(C)c1ccc(N=Nc2ccccc2C(=O)OCC(=O)NCC2CCCCC2)cc1`: the CPE inhibition is 0.995%.

Take `O=C(CNC(=O)c1cccc(Cl)c1)N/N=C/C=C/c1ccccc1`: the CPE inhibition was 0.175%.

With `COc1ccc([C@@H]2[C@@H]3C(=O)N(C(C)(C)C)C(=O)[C@@H]3[C@]3(Cc4ccccc4)C(=O)N(c4ccc(OC)cc4)C(=O)N23)cc1`, the CPE inhibition was 0.525%.

On to `CCOC(=O)CN1C(=O)N[C@@H](c2ccco2)C(C(C)=O)=C1C`, for which the CPE inhibition is 1.53%.

Regarding `COc1ccc2oc(=O)c(/C(C)=N/Nc3nc(-c4cc(C)ccc4C)cs3)cc2c1`, the CPE inhibition result was “inactive”.

In the case of `CNC(=O)/C(C#N)=C/c1c(N(Cc2ccccc2)Cc2ccccc2)nc2c(C)cccn2c1=O`, the CPE inhibition is 17% (active).

On to `C/C(=N\NC(=O)c1cccc(S(=O)(=O)Nc2ccccc2Cl)c1)c1ccco1`, for which the CPE inhibition entry was “inactive”.

As for `COc1ccc([C@H]2CC(=O)C=C(/C=C/c3ccccc3)C2)cc1OC`, the CPE inhibition was 0.185%.

`CCOC(=O)c1c(C)[nH]c(C)c1C(=O)COC(=O)/C=C/c1ccc(OC(F)F)cc1`: the CPE inhibition is 10.1% (active).

Turning to `COC(=O)C(C)Sc1ncnc2c1c(-c1ccccc1)cn2-c1ccc(OC)cc1` (configuration not stated), the CPE inhibition is 2.83%.

As for `COc1ccc(CCNC(=O)CC2SC(=NCCc3ccccc3)NC2=O)cc1` (configuration not stated), the CPE inhibition result is “inactive”.

In the case of `CCc1ccc(-c2nc(NC(=O)c3ccc(OCC(=O)Nc4ccc(F)cc4)c(OC)c3)sc2C)cc1`, the CPE inhibition was 0.375%.

With `COC(=O)Nc1nnc(/C=C/c2ccc(OC)cc2)s1`, the CPE inhibition is 6.99%.

As to `Cc1cccc(CSC(Nc2ccc(F)cc2)=C(C#N)C#N)c1`, the CPE inhibition is 0.46%.

In the case of `Fc1cccc(NC(=S)NCCN2CCOCC2)c1`, the CPE inhibition was 0.255%.

On to `CC1(C)C(C=C(Cl)Cl)C1C(=O)N(Cc1cccc(Cl)c1)C1CCS(=O)(=O)C1` (configuration not stated), for which the CPE inhibition was 0.525%.

On to `CCSc1nc2ccccc2n1C(=O)c1ccc(S(=O)(=O)N2CCCCCC2)cc1`, for which the CPE inhibition was 0.17%.

In the case of `Cc1ccc(NS(=O)(=O)c2ccc(C3CCCCC3)cc2)cc1`, the CPE inhibition is 21.5% (active).

For the compound `Cc1ccc(C)c(N(CC(=O)Nc2ccccc2C(=O)NCc2ccco2)S(=O)(=O)c2ccccc2)c1`, the CPE inhibition is 0.06%.

With `CC(C)c1ccc(NC(=S)NCCc2c[nH]c3ccccc23)cc1`, the CPE inhibition result was “inactive”.

For `CCOC(=O)[C@H]1[C@H]2COc3ccccc3[C@@H]2N2C(=O)c3cc(Cl)ccc3NC(=O)[C@@]12C`, the CPE inhibition was 4.61%.

As for `O=C(COC(=O)C12CC3CC(CC(C3)C1)C2)Nc1nc2c(F)c(F)c(F)cc2s1`, the CPE inhibition is 13.5% (active).

`Cn1cnc(C(=O)N2CCN(C(=O)OC(C)(C)C)CC2)c1C(=O)N1CCN(C(=O)OC(C)(C)C)CC1`: the CPE inhibition was 1.25%.

With `Cc1ccc2nc(N3CC(=O)Nc4ccccc43)nc(-c3ccccc3)c2c1`, the CPE inhibition is 1.55%.

On to `O=[N+]([O-])c1cccc(N/N=C/c2cccc3ccccc23)c1`, for which the CPE inhibition was 0.555%.

Consider `Cc1ccc(NC(=O)Cc2ccc(Cl)c(Cl)c2)cc1S(=O)(=O)N(C)C`, for which the CPE inhibition was 11.7% (active).

Consider `C=CCNC(=O)C12CCC(C)(C(=O)C1Br)C2(C)C` (configuration not stated), for which the CPE inhibition is 0.36%.

Turning to `O=C(Nc1cccc(Cl)c1)c1ccc(F)c(S(=O)(=O)NCc2cccs2)c1`, the CPE inhibition was 11.8% (active).

For `O=S(=O)(NCCC(c1ccc(F)cc1)c1ccco1)c1ccccc1` (configuration not stated), the CPE inhibition is 14.2% (active).

For `Cc1ccc(SCCNC(=O)/C=C/c2cccc([N+](=O)[O-])c2)cc1`, the CPE inhibition was 6.54%.

Take `C[C@]1(C(=O)NCCc2c[nH]c3ccccc23)C=C[C@@H](Cc2ccccc2)N1C(=O)c1ccccc1`: the CPE inhibition was 19.4% (active).
